Data: PubChem BioAssay AID1159506 (National Center for Advancing Translational Sciences (NCATS), 2015)
The full ranking holds about 59,000 sequences; the median of the read-out is about -0.00055, and the lowest 2% start at about -2. The entries come from a sample that favours the lowest values as a whole.

Experiment: Identification of proteins required for the processing of the EWS-FLI1 nascent transcript;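 further: robust z of luciferase light less the median z of siRNAs with the same seed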
Details: TC32 Ewing sarcoma NR0B1-luc vs CMV-luc (EWS-FLI1 target promoter against control promoter), 48 h; screened at 20 nM (by protocol)
Procedure, shortened: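 Three siRNAs per gene, each in a separate well at 20 nM, were transfected into TC32 cells bearing either reporter construct. Luminescence was measured two days on, and per-gene comparison relied on seed-corrected Z values.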

Sequence | seed-corrected z-score
UUAUCUGUGACAUAAGUUG against ALG13 | -2.26
AAUGUACUAUCUACUUGCC against ZNF507 | -0.378
UUGAGUGCAACUUCAAGUC against OPTN | 2.17
UACAGGUAGGAGUUGUCCU against PRKACG | 0.0436
UUCGAUUCAUGAAAUCUCC against GTF3C1 | 0.399
UCUUGGUCCUCUGGCAGUC against TMEM116 | -0.118
AAAUGUACACCAUAUAAGC against ELOVL6 | -2.75
UUGGUCUAGACUACUCUCC against KRT5 | -0.431
AAGGUUGAGAGAUGUAGCU against SPANXA1 | 1.05
UUUGAUUUGGUUGUGACCC against ZYX | -0.301
UAUAUGUCUCGCAUUUGCC against TRE17 | -1.17
UUUCCAAUAUUUGAAGGUG against IFNK | -0.532
UUUGAUAACAGUUCACUGG against PLAG1 | 1.2
AAACUUGCGAUCUCAUAUG against FBXW12 | -0.183
AUAAUCACACUGUCAACUG against ACAA2 | -0.323
UAUGAGGUAAAGUGGGAAG against LCE2A | -2.17
UCUGUGGAUACUGAUAUUC against NRG1 | 1.7
UCCUAUAGCAGAAUAUUCC against PVRL3 | -0.846
UCUUUGCCUAGUGUGGUUU against TAF9 | -0.576
UCUAUGUUGACAACCUCUC against DSPP | 2.05
AAAAGUAUUACAAAAAGUG against MYOD1 | -0.532
UCUGCACUUGUCAAUAUCC against MED10 | -0.53
UUCUGACUGAGAGCUAUGG against BNIP3L | -0.338

Sequence | seed-corrected z-score
UCUCGAAUGAGAAUGCUCC against CSTF3 | -0.0852
UGCUGGGUCAGAUGUCUCC against ARHGAP9 | 0.0212
UUACUGUGCUGUCUAGACC against TMEM79 | 1.12
UAGCGGGUCUCAUCAAAGC against HGFAC | 1.53
UCAUCAUCCAAAGAUGUAC against C20orf196 | -1.47
UCCUGGAUGCGAUUUAUGG against DDRGK1 | -0.145
UCUUCAUUAGCUUCUUCAC against PLCXD2 | 0.44
UAUCUUCUAAUGCAAUCCU against RTP2 | 0.814
ACAGAUCAAAGAACUGUCC against LGALS4 | 0.144
UUUCGUAAUAUGCGGCCUC against ASPA | -0.032
UUUCAUAGAUUAGCACUCC against PRKACB | -0.257
AUAGUGUAAAGAACAUCCG against HNRNPL | 2.46
UCUUGCUCUAGUGUCCUGG against DNAJC17 | -2.46
AUAGUAAUCAUCCAGAGCA against ARHGEF35 | -0.685
UCUUGCUCCAAACCUGCUC against KLHL34 | -0.143
UUCUUCAUCAGAUGGUUCC against SF3B2 | -3.21
UUUCAAUUUAGUUUGAUGA against LOC728147 | 0.0773
UCAGGUAGCAGAGUACUGC against IL22RA1 | -0.631
UUCGAUAGUAACAAAGUUC against PCDH9 | -2.03
UUAUAAUCUACAUGCUUUC against MRPS18C | 0.39
UUCGUAUUAAGAACUGCAG against PSMD1 | -2.79
UUACAUUCUGAGCCCAUCC against HTR7 | -0.311
UCCGGAUACACUUCACUAC against ANXA6 | -0.467

Sequence | seed-corrected z-score
UUUGUCAUUACCCGAACUG against RNASE11 | 0.455
ACUGAGCUCAUUCUUGUCC against HSF1 | -0.661
UAUGGAAUAAGUUGCUCGA against MED30 | -0.0259
AGUGGGUAGAUUCCAUUCC against NRBP2 | -2.82
AUAGAAGUCAACCUCAUUC against CASQ2 | 0.181
UUCGUGUAGGGUGUGUAGC against OSGIN1 | 0.000927
UGAAUGGACAGUAUCUCUG against CCDC54 | -0.774
AAGUGAAUAGAAAACAUCC against SUN5 | 1.29
AAUGCUAUAAAAUCCGUGG against C11orf95 | 0.671
UUCAAAAACCACGAUGUUG against CLDN8 | 0.491
AUUACUUCGAGACUUGCUG against LCLAT1 | -0.482
UUGUAAUCAAAGUAGUAGC against PSMD8 | -5.85
UUGGUAGAUAUGAUCUUCG against TCEA3 | 0.375
AAGGCAUUAAGACUCUUGG against HDAC3 | -0.388
UUCCAGGUCACCAACCACC against IFITM5 | -0.607
UCCGUUUUUGAGAAACUUG against PNLDC1 | -0.423
UAGGGUACAUCGUAGGGAG against MYO15A | -0.369
AUAUUUAUUGGGCAGUGGA against PYDC1 | -0.518
AUCCGGAACCUGUAGAUCG against CCDC130 | -0.0498
UAGUGAUAGAUACUGUUCC against HGF | -0.568
UUCUUUCCGAUGAUACUGC against PCBP2 | -3.36
UGAUCGAAAUGAUUUACAC against CD180 | -0.034
UCCACGAAUAGCAAGUUGC against H2AFZ | 0.129

Sequence | seed-corrected z-score
UUAGCUGCUGGGAACACUG against IL18BP | -2.28
UAAUUGAACUGAUCCAGUC against WDR12 | -0.242
UCUGGUGAACGACUCUUGC against MGMT | 0.137
UCUAAUUCUGCGGCUUUUC against SCAMP1 | -0.0112
UUCAUCUCCACAAUCACCG against MAG | -0.753
AAUGAUCCCACAGAUAUCA against IKZF1 | 0.796
ACAGAUAUCACAGGUAACC against MCU | 0.266
UCCUGGAGCAUAUCCGAGC against TMPRSS5 | 0.289
UCCGUUCAUAGUCUUCUCC against CSPP1 | -2.12
UAUCUUGACCAAAUAAACC against MPC2 | 0.235
UCUGAUGACUGUUUACAGC against ZNF180 | 0.161
UCUCUGACAAGUGUGAAGC against DKK1 | -0.0537
UAAUCGUUUCUACAAGAUC against ATF7IP | -2.43
UAUAGAACAAGGUAAAUCC against MTF2 | 0.208
UUAUGUAUCAUACAAAAGU against YPEL4 | 1.55
UCAUUCACUAUCACUUGUC against ZNF35 | -1.13
AUCCGAACACCCAUAAGCC against POLK | -0.479
UACUUUACAACAUAUGGGC against STK3 | -0.0972
AAGGGAUAAGGGAUCAUCC against ST7 | -0.0379
UGUCCAUCCGUCAUGAUGC against ANKRD60 | 0.777
UAAGUUGCAUGCCUGGUCA against RIMKLA | -3.91
UCCAUUCCUAUACUAGUCC against ABCG2 | -0.43
UUAUUGACACGAAUACAUC against BTG3 | 0.565

Sequence | seed-corrected z-score
UCUCGUAGAACAUUGCUGG against VPS53 | -0.933
AACGGUAUUGAUGACAGCC against TMLHE | -0.307
UUCAUUAUCAUCUAGGUGG against ACTR5 | -0.49
UAUAACUUGUCGGAAACGC against NPIPB3 | 0.406
UUCCAGAAAAAGCCGCACG against PLD6 | -0.608
UUUCUUCCCAGGUGUCUUG against PTHLH | -2.12
UACAGCUCCGAAAAACUCC against SIPA1 | -1.18
UUCUCGUUCUGUUAAGUUC against CCDC144B | 0.479
AGAGGUUGUACAUUCUUCG against SESN2 | -2.47
UAUUCGUUAUCAAAUUGUG against TMOD3 | 0.393
UUCCGUUCCACCUCCAUCA against SPATC1 | -2.15
AAAGCUGGAAUAAAUAGUC against DLX5 | -0.397
UUUGACGAAAUGGGAAUCC against OMD | -0.258
UACCCAUCAAAGCAAUCGC against LTBP1 | -0.403
UUCUACUCUAGCAAUUUCC against NDC80 | -2.12
AGUCGAAUAACAUAUAUCC against NBPF14 | -2.13
UAAGUACUCUCAACACUGC against PIN4P1 | 0.00579
AUGGUGAAGACGUAGUUGC against CACNA1H | -1.21
AGACAUAACACUACGAGAC against GBA2 | 0.274
ACUAAUACUAAAUUCAACC against CSDE1 | 1.52
UCAAGCUUCACUUUCUUCC against DNAJC17 | 1.06
UAUGUAACUGACAAUGACG against ADGRA3 | -0.447
UAUUUAUUGCGAGAAUCAG against CLCN4 | -3.96

Sequence | seed-corrected z-score
UUAGAGUCAUGCAUGAGGG against MROH7 | -0.225
AAAUAAAACGUACAAAUAC against SCRT1 | 0.713
UAAGGUUCUCCCUCACAGC against JAKMIP2 | -0.785
UCAAAGGUCACGGUCAGGA against PRDM15 | -1
ACUCUUUUUAAGGUGCUUC against DTX1 | -3.91
UCUGGGUUGAGGUCUACGA against LGALSL | 1.22
UGAUUAGUCACCAAAGUCC against ATF7IP | -1.24
UUCUUCAUGCGCAGUGUGG against INF2 | 0.288
UACUGUAUAGGAAACGAUC against ESPL1 | -0.0398
AAGCCUCACAGUACUGCGC against NSMCE3 | -2.76
UUUGAGUCUAGUGGGAUAG against SLC22A10 | 0.479
UAUUCGCACAGGCUGAUUC against BBS12 | 0.0215
UCUGCGUUCUGAUUGGUGG against ANKRD55 | -4.59
UCCAGUUGCACUUCUGUCC against CGREF1 | -3.65
UACUCGUACACUUCCAUGC against THBS3 | 1.22
UGCAUUCCGGCUGUGAUCG against LINC00152 | -0.804
UUCACCAUAAACACGAUCC against DPM1 | 0.428
ACUUUCACAACGAUUUUCU against RPL34P34 | -2.47
